# PubChem BioAssay AID463173 (ICCB-Longwood Screening Facility, Harvard Medical School, 2010)
# Out of some 52,000 compounds screened, about 4,300 (8.3%) were called active. The entries come from a sample that favours actives as a whole. Values without a mark were called inactive. Rule as the data show it: active = survival mostly below about 52% (no sharp cut-off); inactive = mostly above about 56%.
# Tested on: DeltatarO mutant
# Assay: S. aureus survival, RN4220 and DeltatarO strains – OD600, teichoic acid synthesis inhibitors, primary screen (AID 463173)
# Conditions: S. aureus RN4220 wild type/DeltatarO growth, OD600, 18 h, stronger effect = lower value, screened at 18.75 µg/mL (by protocol)
row,SMILES,survival
1,COc1ccc(CCNC(=O)C2CCCN(S(=O)(=O)c3ccc4c(c3)oc(=O)n4C)C2)cc1OC (stereo not given),72%
2,CCOc1ccc(S(=O)(=O)n2nc(C)c(S(=O)(=O)N3CCCCCC3)c2C)cc1,115%
3,COc1ccc(Cn2ccnc2SCC(=O)NCc2ccco2)cc1,75%
4,CCc1ccccc1NC(=O)Cn1nnc(C(=O)NCc2ccco2)c1N,93%
5,Cc1ccc2nc(-c3ccc(NC(=O)C(F)(F)F)cc3)sc2c1,98%
6,COc1ccc(-c2nc3ccccc3n2Cc2ccccc2)cc1,-1% (active)
7,NC(=O)c1c(NC(=O)CS(=O)(=O)c2ccc(Cl)cc2)sc2c1CCCCC2,82%
8,O=C(c1ccccc1Cl)n1cc(Cl)cn1,95%
9,O=c1c2ccccc2n(Cc2cccc(Cl)c2)c(=O)n1Cc1ccccc1,124%
10,COc1ccc(OC)c(NC(=O)c2cc3c(=O)n4cccc(C)c4nc3n2C)c1,65%
11,Cc1ccc2nc(-c3ccsc3)c(Nc3ccc(Cl)cc3)n2c1,73%
12,CCN(CC)S(=O)(=O)c1nnc(NC(=O)COc2ccccc2Cl)s1,95%
13,Cc1ccc(CNC(=O)c2ccc(CSCc3cccc(C)c3)o2)cc1,93%
14,CCS(=O)(=O)c1ncc(Cl)c(C(=O)Nc2c(C(=O)Nc3cccc(C)c3)oc3ccccc23)n1,67%
15,CC(=O)c1ccc(NC(=O)c2nc(-c3ccc(C)cc3)n3c2CCCCC3)cc1,58%
16,CCc1nc(Nc2ccc(F)c(Cl)c2)c2c3c(sc2n1)CCCC3,-4% (active)
17,Cc1oc2ncn(CC(C)C)c(=O)c2c1C(=O)NCCCN1CCCCC1,101%
18,COc1ccc(-c2cnnn2-c2ccc(NC(=O)c3ccccc3OC)cc2)cc1,107%
19,COc1ccccc1C(=O)N1CCN(Cc2cc(=O)oc3cc(C)ccc23)CC1,38% (active)
20,CCc1ccc(NC(=O)Cn2c(=O)n(-c3cc(OC)c(OC)c(OC)c3)c(=O)c3ccccc32)cc1,72%

row,SMILES,survival
1,Cc1ccc(C)c(N2CCN(C(=O)c3c(C)oc4nc(C)nc(N5CCOCC5)c34)CC2)c1,115%
2,COc1ccc(C(=O)NCC(c2ccc(N(C)C)cc2)N2CCc3ccccc32)cc1 (stereo not given),118%
3,ON(Cn1nnc2ccccc21)Cn1nnc2ccccc21,102%
4,COc1ccc(OC)c(NC(=O)CSC2=Nc3ccccc3C3=NC(CC(=O)NCc4ccc5c(c4)OCO5)C(=O)N23)c1 (stereo not given),80%
5,Cn1c(SCc2ccccc2Cl)nc(=O)c2c1NC(=O)CC2c1cc(F)ccc1F (stereo not given),45%
6,CC1CCN(c2ccc(-c3cccc(NS(=O)(=O)c4ccc(Cl)s4)c3)nn2)CC1,72%
7,Fc1ccc(-c2cc(C(F)(F)F)nc(NCc3ccccc3)n2)cc1,85%
8,CCC(C)c1ccc(OCC(=O)Nc2ccc(-c3nc4ncccc4o3)cc2)cc1 (stereo not given),44%
9,Cc1ccccc1S(=O)Cc1ccc(C(=O)NCc2ccccc2Cl)o1 (stereo not given),73%
10,O=C(CSc1nc2c([nH]c3ccccc32)c(=O)n1-c1cccc(C(F)(F)F)c1)N1CCc2ccccc21,78%
11,COc1ccc(OCc2ccc(-c3nc(C#N)c(N4CCCCC4)o3)o2)cc1,42% (active)
12,CCc1ccc(NC(=O)CC2C(=O)NCCN2C(=O)c2ccccc2OC)cc1 (stereo not given),109%
13,COc1ccc(NC(=O)C(C)n2nc(-c3cc(C)ccc3C)c3c(c2=O)CCCC3)cc1 (stereo not given),38% (active)
14,Clc1ccc(NC2CCCCC2)nn1,66% (active)
15,Cc1cccc(-n2ncc3c(NC4CCCC4)ncnc32)c1,69%
16,O=c1sc2ccccc2n1CCCOc1ccccc1,105%
17,COc1ccc(-c2cnc(NCc3ccc(C)cc3)n2C)cc1,121%
18,O=C(O)CCN1CCCC1,78%
19,COc1ccc(Cl)cc1NC(=O)CSc1ccc(-c2sc(C)nc2C)nn1,105%
20,O=C(Cc1ccc(Cl)cc1)Nc1ccc2nn(-c3ccccc3)nc2c1,81%

row,SMILES,survival
1,CCc1ccc(OCC(=O)NC(Cc2c[nH]c3ccccc23)C(=O)O)cc1 (stereo not given),40% (active)
2,COc1ccc(NC(=O)CSc2c3c(nc4ccc(Cl)cc24)CCCC3)cc1Cl,55%
3,CCn1c(=O)cc(OCC(=O)N(C)c2cc(Cl)ccc2C)c2ccccc21,55% (active)
4,CCOc1ccc(NC(=O)CN2C(=O)COc3ccc(S(=O)(=O)NC4CCCC4)cc32)cc1,73%
5,CCc1cccc(NC(=O)CSc2ncc3c(n2)-c2ccccc2N(CC)S3(=O)=O)c1,101%
6,COc1ccc(OC)c2sc(N3CCN(C(=O)c4ccco4)CC3)nc12,87%
7,CCc1cccc(C)c1NC(=O)C1CCN(c2nnc(C)c3c(C)n(-c4ccccc4)nc23)CC1,77%
8,COc1ccc(C2=C(N3CCN(c4cc(Cl)ccc4C)CC3)c3ccccc3C2=O)cc1,95%
9,Clc1ccc2nc(NCc3ccccc3)c3nncn3c2c1,96%
10,CCSc1ccccc1C(=O)N1CCN(c2nc3ccccc3s2)CC1,92%
11,COc1ccc(CC(=O)N(Cc2nc(-c3ccc(C)cc3)no2)C(C)C)cc1,31% (active)
12,COc1cccc(OCc2nc3ccccc3n2CCOc2ccccc2)c1,35% (active)
13,Cc1ccccc1NC(=O)CSc1cn(CC(=O)N(C(C)C)C(C)C)c2ccccc12,54%
14,N#CC1=C(N)SC(N)=C(C#N)C1c1ccc(O)cc1,82%
15,Cc1ccccc1NC(=O)c1c(NC(=O)c2ccccc2)sc2c1CCC2,126%
16,CCC(=O)Nc1cccc(-c2nc3ccccc3[nH]2)c1C,94%
17,CCC(Sc1nc2nccnc2c(=O)n1Cc1ccc(C)cc1)C(=O)NC1CCCCC1 (stereo not given),39% (active)
18,O=C(Nc1ccccc1F)C(Cc1ccccc1)N1Cc2ccccc2C1=O (stereo not given),60%
19,Cc1c(Cl)cccc1-c1ccc(CNc2ccc3[nH]c(=O)[nH]c3c2)o1,51%
20,COc1ccc(CCNC(=O)c2ccc(Cn3c(=O)c4ccccc4n(Cc4ccccc4Cl)c3=O)cc2)cc1OC,80%
